In PubChem BioAssay (NCATS) one finds viability and Potency data, which are given here for 40 molecules.

Results filed as inconclusive are left out. Active and inactive are the calls of the source. Calls follow the shape of the dose curve; as a rule, active = well fitted inhibition curve with a large enough effect; inconclusive = small, poorly fitted or top-dose-only effect; inactive = no such curve, though single readings can be large or run the other way.
Potency is read from the fitted curve at half-maximal effect.

The nature of the assay: BET inhibitor-based combinations targeting novel dependencies in MECOM-rearranged (r) AML: SET-2 cell line (AID 2202231). Also: nearly all actives have a fitted effect of over 35% in size. Particulars: SET-2 AML cells viability, CellTiter-Glo luminescence, 48 h; viability: hits give low values, series mostly up to about 46 µM. The text has this: Ecotropic viral insertion site 1 (EVI1) is located on chromosome 3q26.2 as part of the MECOM (MDS and EVI1 complex) locus. Under normal hematopoiesis, EVI1 is a regulator of hematopoietic stem cell maintenance and self-renewal and EVI1 levels decrease as the cells differentiate. In approximately 5-10% of de novo acute myeloid leukemia (AML) EVI1 is aberrantly expressed, including Chromosomal inv(3)(q21;q26.2) or t(3;3)(q21;q26.2) alterations (MECOM-r) that account for about 50% of AML with EVI1 overexpression 31. AMLs with high levels of EVI1 have a poor prognosis and an overall survival time averaging between 10-14 months. EVI1 overexpression confers resistance in leukemia cells, highlighting the need to develop new targeted therapies for EVI1 overexpressing AMLs.
Here, we performed an unbiased chemical drug screening by evaluating the single agent activity of a collection of 2,480 oncology-focused, approved and investigational drugs (NCATS Mechanism Interrogation Plates, MIPE v5.0) against a panel of seven AML cell lines. These included four MECOM-r cell-lines (AML-191, AML-194, UCSD-AML1 and HNT-34) and three non-MECOM-r AMLs (MV4-11, OCI-AML3 and SET-2). Exploiting the mechanistic redundancy built in the library, we identified target-level sensitivities in MECOM-r AML cells and relative activity as compared to other AML subtypes.
A collection of 2480 mechanistically annotated dugs (MIPE v5.0) was used to screen four 3q26.2 rearranged AML cell lines and three non-3q26.2 rearranged AML cell lines. This library purposely exploits redundancy by including multiple inhibitors of key onco-targets, while simultaneously encompassing mechanistic diversity, targeting more than 800 distinct mechanisms of action. Briefly, cells were seeded in 5 uL of growth media using a Multidrop Combi dispenser into 1536 well white polystyrene tissue culture treated plates (Corning) at a density of 500cells/well. For each cell-line, for each of the 2480 drugs in MIPE v5.0 library, an 11-point dose curve was generated via a 1536 pin-tool. Plates were incubated for 48 hr at standard incubator conditions, covered by a stainless steel gasketed lid to prevent evaporation. Cell viability was determined by luminescence based, Cell Titer Glo assay (Promega). In detail, 3 uL of Cell Titer Glo were added to each well and plates were incubated at room temperature for 15 min with a stainless-steel lid in place. Luminescence readings were taken using a Viewlux (PerkinElmer) with a 2 s exposure time per plate. Compound dose-response curves were normalized to DMSO and empty well controls on each plate. Quantitative drug activity data from dose-response curves was determined utilizing area Under the Curve (AUC) and Z-transformed AUC (Z-AUC, a mean-centering transformation applied to each individual cell-line screened).
On the technique in general: In ATP-based viability assays light output follows the ATP content of the culture.
For orientation: viability means a read-out of living cells in per cent, often relative to untreated cells. Regarding `CC1(C)O[C@@H]2C[C@H]3[C@@H]4CCC5=CC(=O)C=C[C@]5(C)[C@H]4[C@@H](O)C[C@]3(C)[C@]2(C(=O)CO)O1`, the viability is 114% (inactive).

As for `COc1cc(-c2cc(-c3ccc(N4CCNCC4)cc3)cnc2C)cc(OC)c1OC`, the viability was 104% (inactive).

`Clc1ccc(-c2nc3sccn3c2/C=N/OCc2ccc(Cl)c(Cl)c2)cc1`: the viability was 112% (inactive).

Take `COc1ccc2c(c1)C(c1ccc(F)cc1)=C(CN1CCCC1)CO2`: the viability is 95.4% (inactive).

On to `O=C(NOCCO)c1cc(CN2OCCCC2=O)c(F)c(F)c1Nc1ccc(I)cc1F`, for which the viability is 70.8% (inactive).

Regarding `CC[C@@]1(O)C[C@H](O[C@H]2C[C@H](N(C)C)[C@H](O[C@H]3C[C@H](O)[C@H](O[C@H]4CCC(=O)[C@H](C)O4)[C@H](C)O3)[C@H](C)O2)c2c(cc3c(c2O)C(=O)c2c(O)cccc2C3=O)[C@@H]1C(=O)OC`, the Potency was 3720 nM (active).

As to `Nc1nc(F)nc2c1ncn2[C@@H]1O[C@H](COP(=O)(O)O)[C@@H](O)[C@@H]1O`, the Potency was 3720 nM (active).

Consider `CCOCOC[C@H](C[C@H](C)C(=O)NO)NC(=O)c1ccc(Oc2ccccc2)cc1`, for which the viability is 117% (inactive).

For `CCNCCS(=O)(=O)NC[C@@]1(c2ccccc2)SC(NC(=O)C(C)(C)C)=NN1C(=O)C(C)(C)C`, the Potency was 118 nM (active).

For the molecule `N#Cc1ccnc(N2C(=O)CC[C@H]2C(=O)N(c2cncc(F)c2)C(C(=O)NC2CC(F)(F)C2)c2ccccc2Cl)c1` (stereo not given in full), the viability was 91.5% (inactive).

Take `CS(=O)(=O)c1ccc(-c2cnc(NCc3ccco3)n3cnnc23)cc1`: the viability is 108% (inactive).

With `CC(C)=CCC/C(C)=C/CC/C(C)=C/CSc1ccccc1C(=O)O`, the viability was 106% (inactive).

As for `CC(C)Cc1ccc([C@@H](C)C(=O)NS(C)(=O)=O)cc1`, the viability is 112% (inactive).

With `C#C[C@]1(O)CC[C@H]2[C@@H]3[C@H](C)CC4=C(CCC(=O)C4)[C@H]3CC[C@@]21C`, the viability is 111% (inactive).

For the molecule `CCC(=O)O[C@]1(C(=O)CO)CC[C@H]2[C@@H]3CCC4=CC(=O)CC[C@]4(C)[C@H]3CC[C@@]21C`, the viability was 101% (inactive).

In the case of `Fc1ccc(-c2csc3ncnc(NCc4ccc5c(c4)OCO5)c23)cc1`, the Potency was 5900 nM (active).

Consider `CS(=O)(=O)c1ccc([C@@H](CC2CCCC2)C(=O)Nc2nccs2)cc1`, for which the viability was 79.4% (inactive).

For `COc1cccc(Nc2ncnn3ccc(CN4CC[C@@H](N)[C@H](O)C4)c23)c1`, the viability is 90.8% (inactive).

On to `Cc1cc(C)cc(Oc2ccc(CNC(=O)[C@H](C)N)cc2C)c1`, for which the viability was 109% (inactive).

On to `CCCCC(=O)OCC(=O)[C@]1(O)Cc2c(O)c3c(c(O)c2[C@@H](O[C@H]2C[C@H](NC(=O)C(F)(F)F)[C@H](O)[C@H](C)O2)C1)C(=O)c1c(OC)cccc1C3=O`, for which the Potency was 4170 nM (active).

On to `O=C1NC(=O)/C(=C\c2ccc(-c3ccc(F)cc3)o2)S1`, for which the Potency is 20900 nM (active).

In the case of `COc1cccc2c1C(=O)c1c(O)c3c(c(O)c1C2=O)C[C@@](O)(C(C)=O)C[C@@H]3O[C@H]1C[C@H](N)[C@H](O)[C@H](C)O1`, the Potency is 590 nM (active).

In the case of `C[C@H](Nc1nc(N[C@H](C)C(F)(F)F)nc(-c2cccc(Cl)n2)n1)C(F)(F)F`, the viability is 120% (inactive).

Regarding `CC1(C)O[C@@H]2C[C@H]3[C@@H]4C[C@H](F)C5=CC(=O)C=C[C@]5(C)[C@H]4[C@@H](O)C[C@]3(C)[C@]2(C(=O)CO)O1`, the viability is 108% (inactive).

For the molecule `CC/C(=C(/c1ccc(/C=C/C(=O)O)cc1)c1ccc2[nH]ncc2c1)c1ccc(F)cc1Cl`, the viability was 98.4% (inactive).

Take `COc1cc2c3c(n(CCCNCCO)c(=O)c2cc1OC)-c1cc2c(cc1C3=O)OCO2`: the Potency is 148 nM (active).

In the case of `CS(=O)(=O)Nc1cc2occ(NC=O)c(=O)c2cc1Oc1ccccc1`, the viability was 101% (inactive).

Turning to `COc1cc(F)ccc1-c1ncnc(Nc2cccc(CS(C)(=N)=O)c2)n1` (stereo not given), the Potency was 1320 nM (active).

For the molecule `COc1ccc(C(=O)CC2(O)C(=O)Nc3c(Cl)ccc(Cl)c32)cc1` (stereo not given), the Potency was 934 nM (active).

On to `COc1cc(-c2cn(C)c(=O)c3cnccc23)cc(OC)c1CN(C)C`, for which the viability is 106% (inactive).

Turning to `COc1ccc(-c2oc3c(CC=C(C)C)c(OC4O[C@H](CO)[C@@H](O)[C@H](O)[C@H]4O)cc(O)c3c(=O)c2OC2O[C@@H](C)[C@H](O)[C@@H](O)[C@H]2O)cc1` (stereo not given in full), the viability is 116% (inactive).

Take `CC1(C)OCCn2c1nc1c(N3CCOCC3)nc(-c3cnc(N)nc3)nc12`: the Potency was 1860 nM (active).

`CO[C@@]12[C@H](COC(N)=O)C3=C(C(=O)C(C)=C(N)C3=O)N1C[C@@H]1N[C@@H]12`: the viability was 95% (inactive).

On to `CCn1c(=O)c(-c2ccc(-c3cncs3)cc2Cl)cc2cnc(Nc3ccc(N4CCN(C)CC4)cc3)nc21`, for which the viability is 104% (inactive).

`[2H]C([2H])([2H])C(O)([C@@H](C)/C=C/[C@@H](C)[C@H]1CC[C@H]2/C(=C/C=C3C[C@@H](O)C[C@H](O)C3)CCC[C@]12C)C([2H])([2H])[2H]`: the viability is 79.5% (inactive).

With `CC1=C(/C=C/C(C)=C/C=C/C(C)=C/C=C/C=C(C)/C=C/C=C(C)/C=C/C2=C(C)CCCC2(C)C)C(C)(C)CCC1`, the viability is 103% (inactive).

In the case of `COc1cc(=C2C=c3ccccc3=N2)[nH]/c1=C/c1[nH]c(C)cc1C`, the Potency is 4170 nM (active).

`CC[C@@]1(O)C(=O)OCc2c1cc1n(c2=O)Cc2c-1nc1ccccc1c2CCNC(C)C`: the Potency was 16.6 nM (active).

Consider `NC(=O)C1=C(O)[C@@]2(O)C(=O)C3=C(O)c4c(O)cccc4C[C@H]3C[C@H]2CC1=O`, for which the Potency is 4680 nM (active).

As for `Cn1c(=O)c2c(ncn2CC2OCCO2)n(C)c1=O`, the viability is 103% (inactive).
